Values joined by “and” are separate entries in the source; they are usually repeats but may differ in a detail not shown here. Equal entries are not always repeated. Results filed as inconclusive are left out. More than one record can exist for a structure, and the calls need not agree. Active and inactive are the calls of the source. How the source made its calls, unless noted: active means hit-call score of the fitted dose curve at least 0.9, where 1 is the maximum; inactive means score below 0.9.

Read-out in test [1]: Interleukin-8 (IL8), CXCL8 (gene 3576)
As to the kind of experiment: BSK_3C_IL8: BioMAP Diversity Plus: 3C Assay for Interleukin-8 (IL8) Biomarker Activity (AID 2283020). The note with it: primary human endothelial cells (HUVEC); actives raise or lower the signal. Put shortly:
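HUVEC, 3C stimulation; 24 h compound exposure; IL-8 read by ELISA; gain or loss of signal fitted relative to DMSO control.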

Read-out in test [2]: Monokine induced gamma interferon (MIG), CXCL9 (gene 4283)
As to the kind of experiment: BSK_3C_MIG: BioMAP Diversity Plus: 3C Assay for Monokine induced gamma interferon (MIG) Biomarker Activity (AID 2283021). Conditions: primary human endothelial cells (HUVEC); actives raise or lower the signal. Put shortly:
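HUVEC, 3C system; 24 h chemical exposure; MIG by ELISA; bidirectional fit vs DMSO baseline.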

Test [3] has as its target human Vitamin D Receptor (VDR), VDR (gene 7421) (UniProt P11473). In words: ATG_VDR_TRANS: Attagene TRANS-FACTORIAL HepG2 Assay for human Vitamin D Receptor (VDR) (AID 2283022; active means hit-call score of the fitted dose curve at least 0.9, where 1 is the maximum). In outline: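 Transactivation by an exogenous VDR-Gal4 chimera in transiently transfected HepG2 cells was measured as reporter transcript level 24 hours after chemical treatment. RT-PCR products were analysed by capillary electrophoresis and fitted in the positive direction relative to DMSO.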

Test [4] in a line: BSK_3C_SRB: Viability Assessment in the BioMAP Diversity Plus: 3C Assay (AID 2283023).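 Further: fitted both ways against DMSO so a hit may be signal rise or drop.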 The note with it: primary human endothelial cells (HUVEC). Put shortly:
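Cytotoxicity readout in parallel HUVEC 3C cultures: after 24 h compound exposure, cells fixed with 10% TCA, stained with 0.1% SRB and read at 560 nm. Gain or loss relative to DMSO fitted.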

Read-out in test [5]: Matrix Metallopeptidase 1 (MMP1), MMP1 (gene 4312)
As to the kind of experiment: BSK_BE3C_MMP1: BioMAP Diversity Plus: BE3C Assay for Matrix Metallopeptidase 1 (MMP1) Biomarker Activity (AID 2283024). Conditions: primary human bronchial epithelial cells; actives raise or lower the signal. Put shortly: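 ELISA read-out of MMP1 in human lung bronchial epithelial primary cultures, 24 h post-dose; bidirectional curve fit vs DMSO baseline, gain or loss of signal scored.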

Test [6] in a line: BSK_3C_Vis: BioMAP Diversity Plus: 3C Assay for Morphology Visualization (AID 2283025).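 Further: fitted both ways so gain or loss versus DMSO counts.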 Conditions: primary human endothelial cells (HUVEC). In outline:
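HUVEC, 3C system; light microscopy of morphology at 24 h post-dose. Bidirectional fit vs DMSO baseline. Secondary readout, background-control function.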

Read-out in test [7]: Pselectin, SELP (gene 6403)
As to the kind of experiment: BSK_4H_Pselectin: BioMAP Diversity Plus: 4H Assay for Pselectin Biomarker Activity (AID 2283026). Conditions: primary human endothelial cells (HUVEC); actives raise or lower the signal. In outline: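 HUVEC, 24 h chemical exposure; P-selectin read by ELISA. Bidirectional curve fit vs DMSO baseline; gain or loss of signal scored.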

A short description of test [8]: BSK_4H_SRB: Viability Assessment in the BioMAP Diversity Plus: 4H Assay (AID 2283027).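 Further: cells exposed to compound for 24 h before staining.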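 On AC50: curves fitted both ways versus DMSO so AC50 may be loss or gain.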 Conditions: primary human endothelial cells (HUVEC). Put shortly: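 Cytotoxicity readout: sulforhodamine B (0.1%) staining of total protein after 10% TCA fixation, measured at 560 nm in human umbilical vein endothelium at 24 h. DMSO set the baseline; fitting was bidirectional.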

The nature of test [9]: BSK_BE3C_SRB: Viability Assessment in the BioMAP Diversity Plus: BE3C Assay (AID 2283028).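 Further: measured 24 h after chemical dosing.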 Conditions: primary human bronchial epithelial cells. In outline: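 Cytotoxicity read-out: SRB (0.1%) staining of TCA-fixed (10%) human lung bronchial epithelial cells, absorbance 560 nm, 24 h post-dosing. Curves fitted both directions relative to DMSO.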
Read-out in test [10]: Thrombomodulin, THBD (gene 7056)
In words: BSK_3C_Thrombomodulin: BioMAP Diversity Plus: 3C Assay for Thrombomodulin Biomarker Activity (AID 2283029). Conditions: primary human endothelial cells (HUVEC); actives raise or lower the signal. In outline: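 HUVEC, 3C conditions; compound 24 h; thrombomodulin by ELISA; bidirectional curve fit vs DMSO baseline; parallel SRB total-protein staining for cytotoxicity.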

Read-out in test [11]: Urokinase-type plasminogen activator receptor (uPAR), PLAUR (gene 5329)
In words: BSK_4H_uPAR: BioMAP Diversity Plus: 4H Assay for Urokinase-type plasminogen activator receptor (uPAR) Biomarker Activity (AID 2283030). Conditions: primary human endothelial cells (HUVEC); actives raise or lower the signal. In outline: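 uPAR level read by ELISA on HUVEC cultures (BioMAP 4H) 24 h post-dosing, analyzed for gain or loss relative to DMSO. Parallel SRB staining assessed overt cytotoxicity.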

Read-out in test [12]: Vascular endothelial growth factor receptor 2 (Homo sapiens) (UniProt P35968)
In words: BSK_4H_VEGFRII: BioMAP Diversity Plus: 4H Assay for Vascular endothelial growth factor receptor 2 (VEGFR2) Biomarker Activity (AID 2283031). Conditions: primary human endothelial cells (HUVEC); actives raise or lower the signal. Put shortly:
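Measured by ELISA after 24 h of compound treatment: VEGFR2 on primary human umbilical vein endothelial cells, fitted in both directions relative to DMSO. Parallel cultures received SRB staining (560 nm) for overt cytotoxicity.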

Read-out in test [13]: Human Leukocyte Antigen - DR isotype (HLADR), HLA-DRA (gene 3122)
As to the kind of experiment: BSK_BE3C_HLADR: BioMAP Diversity Plus: BE3C Assay for Human Leukocyte Antigen - DR isotype (HLADR) Biomarker Activity (AID 2283032). Conditions: primary human bronchial epithelial cells; actives raise or lower the signal. Put shortly: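 Primary human bronchial epithelial cells (BE3C); 24 h chemical exposure; HLA-DR by ELISA; bidirectional curve fit vs DMSO baseline.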

Read-out in test [14]: Vascular cell adhesion molecule 1 (VCAM1), VCAM1 (gene 7412)
As to the kind of experiment: BSK_4H_VCAM1: BioMAP Diversity Plus: 4H Assay for Vascular cell adhesion molecule 1 (VCAM1) Biomarker Activity (AID 2283033).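 On outcome: cell-surface VCAM-1 protein measured by ELISA.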 Conditions: primary human endothelial cells (HUVEC); actives raise or lower the signal. Put shortly: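 HUVEC, 24 h post-dose; VCAM-1 by ELISA. Bidirectional curve fit vs DMSO baseline. Parallel SRB total-protein stain (0.1% SRB after 10% TCA fixation, 560 nm) for cytotoxicity.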

Read-out in test [15]: Interferon-gamma inducible Protein 10 (IP10), CXCL10 (gene 3627)
As to the kind of experiment: BSK_BE3C_IP10: BioMAP Diversity Plus: BE3C Assay for Interferon-gamma inducible Protein 10 (IP10) Biomarker Activity (AID 2283034). Conditions: primary human bronchial epithelial cells; actives raise or lower the signal. In outline: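 ELISA readout of IP-10 in BE3C system: primary human bronchial epithelial cells, 24 h post-dosing; bidirectional curve fit vs DMSO baseline.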

Read-out in test [16]: Monokine induced gamma interferon (MIG), CXCL9 (gene 4283)
As to the kind of experiment: BSK_BE3C_MIG: BioMAP Diversity Plus: BE3C Assay for Monokine induced gamma interferon (MIG) Biomarker Activity (AID 2283035).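 Further: MIG protein measured by ELISA in BE3C cultures after 24 h of dosing.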 The note with it: primary human bronchial epithelial cells; actives raise or lower the signal. In outline:
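hu bronchial epithelial 1° cells, 24 h cpd; MIG by ELISA; bidirectional fit, DMSO = baseline.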

Read-out in test [17]: Transforming growth factor beta 1 (TGFb1), TGFB1 (gene 7040)
In words: BSK_BE3C_TGFb1: BioMAP Diversity Plus: BE3C Assay for Transforming growth factor beta 1 (TGFb1) Biomarker Activity (AID 2283036;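 further: TGF-b1 protein level measured by ELISA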). The note with it: primary human bronchial epithelial cells; actives raise or lower the signal. Put shortly: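 Read-out: ELISA for TGF-b1 in primary human bronchial epithelial cultures, 24 h post-dose. Bidirectional curve fitting vs DMSO control; gain or loss of signal both scored.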

Read-out in test [18]: Plasminogen activator inhibitor-1 (PAI1), SERPINE1 (gene 5054)
As to the kind of experiment: BSK_BE3C_PAI1: BioMAP Diversity Plus: BE3C Assay for Plasminogen activator inhibitor-1 (PAI1) Biomarker Activity (AID 2283037). Conditions: primary human bronchial epithelial cells; actives raise or lower the signal. In outline: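 ELISA read-out of PAI-1 from human bronchial epithelial primary cells, 24 h post-dosing; bidirectional curve fit vs DMSO baseline, gain or loss of signal scored.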

Read-out in test [19]: urokinase plasminogen activator (uPA), PLAU (gene 5328)
As to the kind of experiment: BSK_BE3C_uPA: BioMAP Diversity Plus: BE3C Assay for urokinase plasminogen activator (uPA) Biomarker Activity (AID 2283038).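 Further: uPA protein level quantified by ELISA in cell cultures; uPA read one day after compound addition.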 The note with it: primary human bronchial epithelial cells; actives raise or lower the signal. In outline: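 ELISA for uPA on human primary bronchial epithelial cultures 24 h post-treatment, gain or loss against DMSO. Parallel SRB staining (0.1% after 10% TCA fixation, 560 nm) assessed overt cytotoxicity.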

Read-out in test [20]: Urokinase-type plasminogen activator receptor (uPAR), PLAUR (gene 5329)
In words: BSK_BE3C_uPAR: BioMAP Diversity Plus: BE3C Assay for Urokinase-type plasminogen activator receptor (uPAR) Biomarker Activity (AID 2283039).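 On outcome: uPAR protein level measured by ELISA on the cells; cells exposed to compound for one day before measurement.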 Conditions: primary human bronchial epithelial cells; actives raise or lower the signal. Put shortly:
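ELISA readout of uPAR on human lung primary bronchial epithelial cells, 24 h post-dosing. Bidirectional curve fit relative to DMSO vehicle baseline; gain or loss of signal both scored.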

Sequence of human Vitamin D Receptor (VDR), VDR (gene 7421) (P11473 whole entry, looked up, the tested form may be a part): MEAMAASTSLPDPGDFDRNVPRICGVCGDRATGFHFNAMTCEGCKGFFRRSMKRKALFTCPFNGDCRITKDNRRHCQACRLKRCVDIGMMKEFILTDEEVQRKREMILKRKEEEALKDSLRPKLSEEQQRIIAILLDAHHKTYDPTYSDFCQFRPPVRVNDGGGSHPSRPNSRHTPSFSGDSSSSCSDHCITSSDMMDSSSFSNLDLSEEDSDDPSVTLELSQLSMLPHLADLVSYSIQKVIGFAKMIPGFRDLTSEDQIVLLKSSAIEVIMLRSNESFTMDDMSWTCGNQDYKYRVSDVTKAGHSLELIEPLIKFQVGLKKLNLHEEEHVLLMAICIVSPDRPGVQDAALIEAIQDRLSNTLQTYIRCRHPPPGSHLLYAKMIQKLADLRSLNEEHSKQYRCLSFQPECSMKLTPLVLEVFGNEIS

Regarding `CCN(CC)c1ccc(C=O)c(O)c1`, the outcome in test [1], in [2], in test [3], in [4], in test [5] and in [6] was inactive. Also, the outcome in test [7], in test [8], in test [9], in test [10], in test [11] and in test [12] was inactive. Moreover, the outcome in test [13], in test [14], in [15], in test [16], in [17] and in [18] was inactive. Moreover, the outcome in [19] and in test [20] was inactive.

Broadly, the AC50 is the concentration giving half of the maximal activity seen. On to `O=C(O)C(F)(F)C(F)(F)C(F)(F)C(F)(F)C(F)(F)C(F)(F)C(F)F`, for which the AC50 in test [1] is 30 µM (active); in [5], 12 µM (active). The outcome in test [1], in [2], in test [3], in [4], in [5] and in [7] was inactive. For the same molecule, the result in [8], in test [9], in test [10], in test [11], in [12] and in test [13] was inactive. Moreover, the result in test [14], in [15], in test [16], in test [18], in test [19] and in [20] was inactive.

Turning to `FC(F)(F)C(F)(F)C(F)(F)CC1CO1` (centres undefined), the outcome in [1], in test [2], in test [3], in test [4], in test [5] and in [7] was inactive. Also, the outcome in [8], in test [9], in test [10], in test [11], in test [12] and in test [13] was inactive. Moreover, the outcome in [14], in test [15], in test [16], in test [18], in test [19] and in test [20] was inactive. Besides, in test [5], the AC50 is 26.3 µM (active).

For `NC(=O)C(F)(F)C(F)(F)C(F)(F)F`, the outcome in test [1], in [2], in [3], in [4], in [5] and in test [7] was inactive. The result in test [8], in [9], in test [10], in test [11], in test [12] and in test [13] was inactive. In addition, the result in test [14], in [15], in test [16], in test [18], in test [19] and in test [20] was inactive. In test [10], the AC50 was 5.95 µM (active).

As to `NS(=O)(=O)C(F)(F)C(F)(F)C(F)(F)C(F)(F)C(F)(F)C(F)(F)F`, the result in [1], in test [2], in test [3], in [7], in test [9] and in [10] was inactive. Moreover, the result in [11], in test [12], in [13], in test [14], in test [16] and in test [18] was inactive. Further, the result in [19] and in test [20] was inactive. Besides, the AC50 in [4] was 49.4 µM (active) and 44.3 µM (active); in [5], 30 µM (active) and 33.2 µM (active); in test [8], 37.2 µM (active) and 30 µM (active); in test [14] it was 30 µM (active); in test [15], 30 µM (active) and 24.4 µM (active); in test [18], 7.32 µM (active). Also, the AC50 in [20] is 41.8 µM (active).

In the case of `Cc1ccc(O)c(-n2nc3ccccc3n2)c1`, the result in test [1], in test [2], in test [3], in test [4], in test [5] and in test [6] was inactive. In addition, the outcome in [7], in test [8], in test [9], in [10], in test [11] and in [12] was inactive. The result in test [13], in test [14], in test [15], in [16], in test [17] and in [18] was inactive. Moreover, the outcome in test [19] and in test [20] was inactive.

The values are drawn from PubChem BioAssay (EPA / NIEHS).
